According to PubChem BioAssay:
The source made the active and inactive calls. Unless noted, no rule for the calls is given here.

Legend:
[1] = compound effects on lung adenocarcinoma cell viability – A549, calcein-AM fluorescence, 48 h, basal, profiling panel (AID 1162); conditions: higher = more signal; also: test concentration not given here
[2] = compound effects on differentiated 3T3-L1 adipocyte viability – cell-based, 3T3-L1 adipocytes, calcein-AM fluorescence, 48 h, basal, profiling panel (AID 1163); conditions: 3T3-L1 adipocytes viability, higher = more signal; also: test concentration not given here
[3] = compound effects on hepatocellular carcinoma cell viability – HepG2, calcein-AM fluorescence, 48 h, basal, profiling panel (AID 1164); conditions: higher = more signal; also: test concentration not given here
[4] = compound effects on multiple myeloma cell viability – MM1S, calcein-AM fluorescence, 48 h, basal, profiling panel (AID 1165); conditions: higher = more signal; also: test concentration not given here
[5] = calcein-AM signal in unstimulated myeloma cells – cell-based, calcein-AM fluorescence, 48 h, PK04 Diversity Set, profiling panel (AID 1166); conditions: RPMI8226 myeloma viability, higher = more signal;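 also: cells grown under basal conditions without added stimulus; test concentration not given here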
[6] = JC-1 mitochondrial signal, unstimulated HepG2 cells – cell-based, JC-1 fluorescence, 24 h, 100 nL compound, profiling panel (AID 1167); conditions: HepG2 mitochondrial potential, higher = more signal; also: test concentration not given here
[7] = JC-1 mitochondrial signal, unstimulated adipocytes – cell-based, JC-1 fluorescence, 3T3-L1 adipocytes, 24 h, 100 nL compound, profiling panel (AID 1168); conditions: JC-1 mitochondrial fluorescence, higher = more signal, called active from +8 up or from −8 down; also: test concentration not given here
[8] = JC-1 mitochondrial signal, unstimulated myeloma cells – cell-based, JC-1 fluorescence, RPMI8226, 24 h, 100 nL compound, profiling panel (AID 1169); conditions: JC-1 mitochondrial potential fluorescence, higher = more signal; also: test concentration not given here
[9] = JC-1 mitochondrial signal, unstimulated MM1S myeloma – cell-based, JC-1 fluorescence, 24 h, 100 nL compound, profiling panel (AID 1170); conditions: MM1S mitochondrial potential, higher = more signal; also: test concentration not given here
[10] = resazurin metabolic signal in A549 cells – cell-based, resazurin fluorescence, 24 h, PK04 Diversity Set, profiling panel (AID 1171); conditions: A549 viability, higher = more signal, called active from +8 up or from −8 down; also: test concentration not given here
[11] = resazurin metabolic signal in HepG2 cells – cell-based, resazurin fluorescence, 24 h, PK04 Diversity Set, profiling panel (AID 1172); conditions: HepG2 viability, higher = more signal; also: test concentration not given here
[12] = budding yeast growth changes without added modifier – OD600, strain BY4716, 24 h, basal condition, primary screen (AID 1173); conditions: S. cerevisiae BY4716 growth, OD600, 24 h; higher = more signal, called active from +8 up or from −8 down
[13] = viability profiling in MM1S myeloma cells – cell-based, resazurin fluorescence, basal, 24 h, PK04 Diversity Set, profiling panel (AID 1174); conditions: higher = more signal, called active from +8 up or from −8 down; also: test concentration not given here
[14] = molecular target: Dihydroorotate dehydrogenase (quinone), mitochondrial (Plasmodium falciparum (isolate 3D7)) (UniProt Q08210); assay: inhibition of P. falciparum DHODH – biochemical, C-terminal His tag, absorbance 600 nm, primary screen (AID 1175); conditions: PfDHODH enzyme, DCIP absorbance 600 nm; higher = more signal, called active from +8 up or from −8 down;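 also: recombinant parasite enzyme with a five histidine tag at its C terminus; test concentration not given here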
[15] = inhibition of PAO1 biofilm formation – strain PAO1, LB-PBS medium, absorbance 600 nm, primary screen (AID 1176); also: test concentration not given here; conditions: P. aeruginosa PAO1 growth/biofilm, A600, 12 h; higher = more signal
[16] = growth modulation of vineyard yeast isolate – strain RM11-1a, OD600, basal, 24 h, primary screen (AID 1177);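 also: cultures grown under basal conditions with no added stressor; test concentration not given here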; conditions: S. cerevisiae RM11-1a growth, OD600, 24 h; higher = more signal, called active from +8 up or from −8 down
[17] = growth of efflux-deficient E. coli DRC39 – strain DRC39, OD650, 24 h, E. coli filamentation inducers, primary screen (AID 1178);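 also: growth measured as culture turbidity by optical density at 650 nm; test concentration not given here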; conditions: E. coli DRC39 acrAB, higher = more signal, called active from +8 up or from −8 down
[18] = growth of efflux-deficient E. coli DRC39 – strain DRC39, OD650, 48 h, E. coli filamentation inducers, primary screen (AID 1179);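 also: screen aims at cell division blockers that make cells filament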; conditions: E. coli DRC39 delta-acrAB growth, higher = more signal, called active from +8 up or from −8 down
[19] = viability profiling in RPMI8226 myeloma cells – cell-based, resazurin fluorescence, basal, 24 h, PK04 Diversity Set, profiling panel (AID 1180); conditions: higher = more signal;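 also: RPMI8826 multiple myeloma cell line at 5000 cells per well; test concentration not given here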
[20] = molecular target: E3 ubiquitin-protein ligase XIAP (Homo sapiens) (UniProt P98170); assay: small molecules binding XIAP protein – biophysical, small-molecule microarray, fluorescence 635 nm, primary screen (AID 1181); conditions: higher = more signal;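 also: score merges 667 nm emission and signal to noise over triplicate slides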
E3 ubiquitin-protein ligase XIAP (Homo sapiens), sequence (P98170 whole entry, looked up): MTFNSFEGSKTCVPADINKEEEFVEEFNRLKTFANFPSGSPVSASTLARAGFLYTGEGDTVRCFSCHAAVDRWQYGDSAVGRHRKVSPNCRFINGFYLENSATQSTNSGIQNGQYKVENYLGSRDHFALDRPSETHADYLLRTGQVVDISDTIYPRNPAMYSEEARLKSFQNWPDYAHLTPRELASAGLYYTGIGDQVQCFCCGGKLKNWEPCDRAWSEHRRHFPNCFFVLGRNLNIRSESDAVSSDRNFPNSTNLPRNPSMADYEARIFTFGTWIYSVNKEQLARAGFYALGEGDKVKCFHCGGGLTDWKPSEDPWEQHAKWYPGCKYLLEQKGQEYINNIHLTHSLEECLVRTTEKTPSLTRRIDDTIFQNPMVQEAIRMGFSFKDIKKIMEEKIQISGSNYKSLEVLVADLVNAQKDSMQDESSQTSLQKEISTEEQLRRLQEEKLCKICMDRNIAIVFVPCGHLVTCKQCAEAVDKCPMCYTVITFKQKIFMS

Dihydroorotate dehydrogenase (quinone), mitochondrial (Plasmodium falciparum (isolate 3D7)), sequence (Q08210 whole entry, looked up): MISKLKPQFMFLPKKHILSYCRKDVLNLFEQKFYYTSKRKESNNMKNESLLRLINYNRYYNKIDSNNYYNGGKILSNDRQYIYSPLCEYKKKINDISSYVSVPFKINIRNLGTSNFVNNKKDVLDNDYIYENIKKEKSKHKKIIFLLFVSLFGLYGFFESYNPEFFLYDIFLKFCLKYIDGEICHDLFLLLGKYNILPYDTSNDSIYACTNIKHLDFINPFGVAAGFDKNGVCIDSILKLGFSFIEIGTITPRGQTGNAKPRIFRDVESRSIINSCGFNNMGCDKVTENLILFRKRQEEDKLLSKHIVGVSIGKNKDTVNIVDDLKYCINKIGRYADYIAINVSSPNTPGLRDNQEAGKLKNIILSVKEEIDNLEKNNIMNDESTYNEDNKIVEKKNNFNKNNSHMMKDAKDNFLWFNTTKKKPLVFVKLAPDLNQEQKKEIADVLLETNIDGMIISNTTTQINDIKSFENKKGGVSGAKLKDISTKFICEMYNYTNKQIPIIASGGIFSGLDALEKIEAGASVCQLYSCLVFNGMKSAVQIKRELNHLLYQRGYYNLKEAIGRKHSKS

SMILES: CN1C(=O)C2C=CC(C(O)c3cccc(O)c3)N(Nc3ccccc3)C2C1=O (stereo not given)
- z-score [1]: -0.501
- z-score [2]: -0.58
- z-score [3]: -0.333
- z-score [4]: -1.58
- z-score [5]: -1.67
- z-score [6]: -0.579
- z-score [7]: 0.548 (inactive)
- z-score [8]: -0.419
- z-score [9]: -0.179
- z-score [10]: 0.0494 (inactive)
- z-score [11]: 0.0748
- z-score [12]: 0.655 (inactive)
- z-score [13]: -0.462 (inactive)
- composite z-score [14]: 0.613 (inactive)
- z-score [15]: -0.159 (inactive)
- z-score [16]: 0.837 (inactive)
- z-score [17]: -1.32 (inactive)
- z-score [18]: -0.17 (inactive)
- z-score [19]: -2.48
- composite z-score [20]: -0.0812

SMILES: CC(=O)NCCCC[C@@H]1NC(=O)[C@H]2C[C@@H](C(=O)NCCCC[N+](C)(C)C)[C@@H](c3cccc(OCCO)c3)N2C1=O
- z-score [1]: -0.443
- z-score [2]: 0.247
- z-score [3]: -0.641
- z-score [4]: -1.7
- z-score [5]: 0.206
- z-score [6]: 0.105
- z-score [7]: 0.169 (inactive)
- z-score [8]: -0.336
- z-score [9]: 1.03
- z-score [10]: -0.549 (inactive)
- z-score [11]: -0.704
- z-score [12]: 0.294 (inactive)
- z-score [13]: 0.785 (inactive)
- composite z-score [14]: -30.8 (active)
- z-score [15]: 0.45 (inactive)
- z-score [16]: -0.724 (inactive)
- z-score [17]: 0.417 (inactive)
- z-score [18]: -0.369 (inactive)
- z-score [19]: 0.228
- composite z-score [20]: 0.0223

SMILES: CN1C(=O)C2C=CC(C(O)COCc3ccccc3)N(N(c3ccccc3)c3ccccc3)C2C1=O (stereo not given)
- z-score [1]: 1.52
- z-score [2]: -1.5
- z-score [3]: 0.688
- z-score [4]: -3.79
- z-score [5]: -3.67
- z-score [6]: 0.0589
- z-score [7]: -1.12 (inactive)
- z-score [8]: -0.974
- z-score [9]: -1.34
- z-score [10]: 0.419 (inactive)
- z-score [11]: 0.669
- z-score [12]: -2.9 (inactive)
- z-score [13]: -0.902 (inactive)
- composite z-score [14]: -0.0748 (inactive)
- z-score [15]: 1.04 (inactive)
- z-score [16]: 0.591 (inactive)
- z-score [17]: 0.202 (inactive)
- z-score [18]: 0.0087 (inactive)
- z-score [19]: -0.861
- composite z-score [20]: 0.0537

SMILES: O=C1NC(=O)C2C1C=CC(C(O)c1cccc3ccccc13)N2Nc1ccc(Cl)cc1Cl (stereo not given)
- z-score [1]: -2.6
- z-score [2]: -0.132
- z-score [3]: -2.76
- z-score [4]: -3.71
- z-score [5]: -4.17
- z-score [6]: -4.07
- z-score [7]: -1.1 (inactive)
- z-score [8]: -0.962
- z-score [9]: -0.213
- z-score [10]: -0.993 (inactive)
- z-score [11]: -2.01
- z-score [12]: -4.99 (inactive)
- z-score [13]: -1.66 (inactive)
- composite z-score [14]: 0.847 (inactive)
- z-score [15]: 0.875 (inactive)
- z-score [16]: 0.981 (inactive)
- z-score [17]: -0.693 (inactive)
- z-score [18]: -0.726 (inactive)
- z-score [19]: -1.84
- composite z-score [20]: 0.351

SMILES: O=C1NC(=O)C2C1C=CC(C(O)c1ccco1)N2Nc1ccccn1 (stereo not given)
- z-score [1]: -0.291
- z-score [2]: -0.0855
- z-score [3]: -0.125
- z-score [4]: -0.0456
- z-score [5]: -0.529
- z-score [6]: -1.33
- z-score [7]: -0.688 (inactive)
- z-score [8]: 0.127
- z-score [9]: -0.154
- z-score [10]: -0.974 (inactive)
- z-score [11]: -1.32
- z-score [12]: 0.461 (inactive)
- z-score [13]: -1.68 (inactive)
- composite z-score [14]: 0.257 (inactive)
- z-score [15]: 0.956 (inactive)
- z-score [16]: 0.254 (inactive)
- z-score [17]: -0.457 (inactive)
- z-score [18]: -0.21 (inactive)
- z-score [19]: -1.09
- composite z-score [20]: -0.0342

SMILES: COC(=O)Cn1c(C(=O)N(C)C)cc2c1C[C@H]1CN(C(=O)c3ccccc3)[C@@](Cc3ccc(F)cc3)(C(=O)OC)[C@@H]21
- z-score [1]: -0.0599
- z-score [2]: -1.23
- z-score [3]: 0.0845
- z-score [4]: -1.38
- z-score [5]: -1.58
- z-score [6]: 0.0394
- z-score [7]: -0.53 (inactive)
- z-score [8]: 0.446
- z-score [9]: -0.148
- z-score [10]: -0.421 (inactive)
- z-score [11]: -0.836
- z-score [12]: 2.15 (inactive)
- z-score [13]: -0.702 (inactive)
- composite z-score [14]: 0.289 (inactive)
- z-score [15]: 0.743 (inactive)
- z-score [16]: 1.34 (inactive)
- z-score [17]: -0.61 (inactive)
- z-score [18]: -0.582 (inactive)
- z-score [19]: -0.795
- composite z-score [20]: -0.13

SMILES: O=C(NCC(F)(F)F)[C@@H]1c2ccccc2C(=O)N(Cc2ccc(OC(F)(F)F)cc2)[C@H]1c1ccc(CO)cc1
- z-score [1]: 0.0723
- z-score [2]: -0.302
- z-score [3]: -0.27
- z-score [4]: -0.404
- z-score [5]: -0.207
- z-score [6]: 1.66
- z-score [7]: 0.506 (inactive)
- z-score [8]: 0.941
- z-score [9]: -0.54
- z-score [10]: 1.01 (inactive)
- z-score [11]: 1.09
- z-score [12]: -1.13 (inactive)
- z-score [13]: 0.482 (inactive)
- composite z-score [14]: -0.504 (inactive)
- z-score [15]: -0.177 (inactive)
- z-score [16]: 0.0971 (inactive)
- z-score [17]: 0.504 (inactive)
- z-score [18]: 0.632 (inactive)
- z-score [19]: 1.04
- composite z-score [20]: 0.104

SMILES: CC(C)(C)N1CC=CC23O[C@@H]4C=CCOC(=O)[C@@H]4[C@H]2C(=O)N(CCCCCCO)[C@@H]3C1=O (stereo not given in full)
- z-score [1]: -0.127
- z-score [2]: -0.739
- z-score [3]: -0.165
- z-score [4]: 1.53
- z-score [5]: 0.0749
- z-score [6]: -0.403
- z-score [7]: 0.567 (inactive)
- z-score [8]: 0.799
- z-score [9]: -0.112
- z-score [10]: -0.0435 (inactive)
- z-score [11]: -0.303
- z-score [12]: -0.093 (inactive)
- z-score [13]: 0.448 (inactive)
- composite z-score [14]: -0.817 (inactive)
- z-score [15]: -0.608 (inactive)
- z-score [16]: -0.957 (inactive)
- z-score [17]: 0.226 (inactive)
- z-score [18]: 0.254 (inactive)
- z-score [19]: 0.29
- composite z-score [20]: 0.0385

SMILES: COc1ccc(CN(C2=CC[C@@]3(C(N)=O)C(=O)C(Cl)=C(Cl)C(=O)[C@@]3(C#N)C2)S(=O)(=O)c2ccc(Br)cc2)cc1
- z-score [1]: 0.236
- z-score [2]: 0.167
- z-score [3]: 0.0144
- z-score [4]: -3.34
- z-score [5]: -1.66
- z-score [6]: -2.16
- z-score [7]: -0.689 (inactive)
- z-score [8]: -0.885
- z-score [9]: -2.06
- z-score [10]: -1.12 (inactive)
- z-score [11]: -0.275
- z-score [12]: -1.2 (inactive)
- z-score [13]: -2.88 (inactive)
- composite z-score [14]: -4.12 (inactive)
- z-score [15]: 0.481 (inactive)
- z-score [16]: -0.96 (inactive)
- z-score [17]: 0.506 (inactive)
- z-score [18]: 0.575 (inactive)
- z-score [19]: -1.18
- composite z-score [20]: 0.0937
